# Measurements reported in PubChem BioAssay AID540317 (National Center for Advancing Translational Sciences (NCATS), 2011).
# The campaign covered roughly 390,000 compounds. About 2,200 (0.56%) were called active. Entries that show only a call come without a potency. About 3% were inconclusive and are not listed. The call rests on the fitted dose curve; in most records, active means well fitted inhibition curve with a large enough effect; inconclusive means small, poorly fitted or top-dose-only effect; inactive means no such curve, though single readings can be large or run the other way. For the sample, actives were picked, then their nearest neighbours and some compounds at random.
# Molecular target: Chromobox protein homolog 1 (Homo sapiens) (UniProt P83916)
# Test: HTS for Inhibitors of HP1-beta Chromodomain Interactions with Methylated Histone Tails; further: nearly all actives have a fitted effect of over 70% in size
# Conditions: AlphaScreen HP1-beta / biotin-H3K9me3 peptide binding; series mostly up to 114 µM
# In short: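 Compound inhibition of the preformed complex between 50 nM HP1-beta and 50 nM biotinylated H3K9me3 peptide was read by AlphaScreen. Buffer was PBS pH 7.4 with 0.01% Tween-20. Incubations ran 30 min at room temperature, with 10 ug/mL donor/acceptor beads.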
# Potency means the concentration at half of the fitted maximal effect.
# Chromobox protein homolog 1 (Homo sapiens), sequence (P83916 whole entry, looked up): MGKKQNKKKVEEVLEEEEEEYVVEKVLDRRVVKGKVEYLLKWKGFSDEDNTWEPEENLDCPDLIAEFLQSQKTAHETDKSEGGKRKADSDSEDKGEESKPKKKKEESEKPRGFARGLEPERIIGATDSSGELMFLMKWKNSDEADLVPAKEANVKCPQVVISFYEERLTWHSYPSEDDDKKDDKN
row,Structure (SMILES),Potency
1,Cc1cccc(C)c1-n1c(C)cc(/C=C2\C(=O)NN(c3ccccc3)C2=O)c1C,15.8 µM (active)
2,O=C1Cc2cc(S(=O)(=O)Nc3ccc(OC(F)(F)F)cc3)cc3c2N1CCC3,inactive
3,Nc1ccc2[nH]c(=S)sc2c1,28.2 µM (active)
4,O=C1Nc2ccc(Br)cc2/C1=N/N=C/C1=C(N2CCOCC2)C(=C\c2ccccc2)/CC1,5.62 µM (active)
5,N#C/C(=C\C1=C(N2CCOCC2)C(=C\c2ccccc2)/CC1)C(=O)Nc1ccccc1F,7.08 µM (active)
6,Cc1ccccc1CS(=O)(=O)CC1Nc2ccc(C(=O)NCc3ccc(Cl)cc3)cc2NC1=O (stereo not given),inactive
7,CCN1CCN(c2ccc([N+](=O)[O-])cc2C(=O)c2ccc(Cl)cc2)CC1,inactive
8,COc1cc(N2CCCC2)c(OC)cc1/C=C(/C#N)c1cccc(Br)c1,35.5 µM (active)
9,CC1(C)N=C(SCc2ccccc2Cl)c2ccccc2N1,inactive
10,CC(=O)N1CCCc2cc(S(=O)(=O)Nc3ccc(Cl)cc3F)ccc21,inactive
11,COc1ccc(CNC(=O)CSCc2nc(-c3ccccc3F)oc2C)cc1,inactive
12,CCN(CC)c1cc(NC2CCCCC2)c2c3c(onc13)-c1ccccc1C2=O,7.94 µM (active)
13,O=C(NCCCO)c1nn(-c2ccc(Cl)cc2)nc1CO,inactive
14,CC(=O)Nc1ccc(S(=O)(=O)Nc2ccc(N3CCCCC3)cc2)cc1,20 µM (active)
15,COC(=O)c1ccc(/C=N/N2C(C)CCCC2C)cc1 (stereo not given),inactive
16,Cc1ccc(Cl)cc1NC(=O)/C(C#N)=C\c1cn(Cc2ccc(F)cc2)c2ccccc12,inactive
17,COc1ccc(C(=O)Nc2ccc(-n3nncc3-c3ccccc3)cc2)cc1OC,inactive
18,COc1ccc2c(c1)c(=Cc1ccc(N(C)C)cc1)c1cc(-c3ccccc3)[n+](C)n12,39.8 µM (active)
19,Cc1cc(N=Nc2ccc3ccccc3c2)ccc1O,50.1 µM (active)
20,CC(=O)Nc1ccc(S(=O)(=O)N2N=NC3C2C2CC4C3(CN(C(=O)OC(C)(C)C)S4(=O)=O)O2)cc1 (stereo not given),inactive
21,C=C(C)C(=O)Nc1cccc(C2=NOC3(C2)C[C@H](C(N)=O)N(C(=O)C(c2ccccc2)c2ccccc2)C3)c1 (stereo not given in full),12.6 µM (active)
22,O=C1CN(Cc2ccccc2)S(=O)(=O)c2ccccc21,inactive

row,Structure (SMILES),Potency
1,O=C1C2C(c3ccccc3)CC=CC2C(c2ccoc2)N1Cc1ccccc1 (stereo not given),inactive
2,CCOc1cccc(NC(=O)c2ccc(F)c(S(=O)(=O)N(CC)c3cccc(C)c3)c2)c1,inactive
3,COc1ccc(OC)c(NC(=O)CSC2=Nc3ccccc3C3=NC(CC(=O)NCc4ccc(F)cc4)C(=O)N23)c1 (stereo not given),inactive
4,CCOc1ccc(NC(=O)CSc2nnc3c(n2)[nH]c2ccc(S(=O)(=O)N4CCOCC4)cc23)cc1,inactive
5,Cc1csc2nc(COC(=O)c3ccccc3NC(=O)c3ccccc3Cl)cc(=O)n12,inactive
6,CCOC(=O)N1CCc2c(sc3c2c(=O)n(-c2ccc(CC)cc2)c(=O)n3C)C1,inactive
7,CN1/C(=c2/s/c(=C3/C(=O)N(c4ccccc4)NC3=Nc3ccccc3)n(C)c2=O)C(C)(C)c2ccccc21,28.2 µM (active)
8,CC(=O)Nc1ccc(S(=O)(=O)N2CCCC2C(=O)O)cc1 (stereo not given),inactive
9,Cc1cc(NS(=O)(=O)c2ccc(NC(=O)c3ccccc3C)cc2)nc(C)n1,inactive
10,Cn1c(=O)c(=O)n(C)c2cc(S(=O)(=O)NCCc3ccccc3)ccc21,inactive
11,CCOC(=O)c1cc2c(=O)n3ccccc3nc2n(CC2CCCO2)c1=NC(=O)c1ccccc1Br (stereo not given),inactive
12,COc1ccc(CCNC(=O)c2ccc(-n3c(C)cc4c3CCCC4)cc2)cc1OC,inactive
13,COC(=O)c1ccc2c(c1)N(CC(=O)Nc1ccc(C)c(C)c1)C(=O)c1ccccc1S2,inactive
14,COc1ccc(Cl)cc1S(=O)(=O)N1CCC(c2ccncc2)CC1,inactive
15,CN1c2ccc(Cl)cc2-c2nc(SCC(=O)Nc3cc(F)ccc3F)ncc2S1(=O)=O,inactive
16,CCC(Sc1nnc(-c2ccc(OC)cc2)c(-c2ccc(OC)cc2)n1)C(=O)NC1CCCCC1 (stereo not given),inactive
17,CCc1ccc(NC(=O)CCCc2nnc3n(CCCOC)c(=O)c4sccc4n23)cc1,inactive
18,COc1ccc(Cn2c(=O)sc3ccccc32)cc1OC,inactive
19,COc1ccc(Cl)cc1NC(=O)CSc1nc(-c2cccs2)cc(C(F)(F)F)n1,inactive
20,CCN(CC)S(=O)(=O)c1ccc2c(c1)N(CC(=O)NCC(C)c1ccccc1)C(=O)CO2 (stereo not given),inactive
21,Cc1ccc(Nc2cc(C)nc3c(C)ccc([N+](=O)[O-])c23)cc1,22.4 µM (active)
22,Cc1cc(C)c(/C=C/c2onc(C)c2S(=O)(=O)N2CCC(C(=O)Nc3ccc(Cl)cc3C)CC2)c(C)c1,inactive

row,Structure (SMILES),Potency
1,COc1ccc(CCNC(=O)CCCCn2c(=O)c3ccccc3n(Cc3ccccc3)c2=O)cc1OC,inactive
2,CCOC(=O)c1c(NC(C)=O)c2c3c(sc2n1Cc1c(C)cc(C)cc1C)CCCC3,inactive
3,COc1cc(C(=S)NCc2ccccc2)cc(Br)c1O,7.94 µM (active)
4,Fc1ccc(CSc2nc(NCc3ccccc3)c3ccccc3n2)cc1,inactive
5,COc1cccc(CNC(=O)C2CCC(CNS(=O)(=O)c3cccs3)CC2)c1 (stereo not given),inactive
6,COc1ccc(-c2nnc(SCC(=O)Nc3ccc(C(C)C)cc3)nc2-c2ccc(OC)c(OC)c2)cc1OC,inactive
7,CN(Cc1ccccc1)C(=O)c1cc2c(=O)n(C)c3ccccc3c2s1,inactive
8,Cc1cccc(N2CCN(C(=O)c3ccccc3NC(=O)C3CCCCC3C(=O)O)CC2)c1 (stereo not given),inactive
9,CCOC(=O)c1c(NC(=O)c2cc(-c3ccc(Cl)cc3)on2)sc2c1CCCC2,inactive
10,CCCNc1ncnc2c1c(-c1ccccc1)cn2-c1ccc(OCC)cc1,inactive
11,COC(=O)c1scc(-c2ccc(C)cc2)c1S(=O)(=O)Nc1cc(Cl)c(OC)cc1OC,inactive
12,O=C1C=CC(=O)N1c1ccc(N2CCCCC2)cc1,15.8 µM (active)
13,COc1ccc(S(=O)(=O)Nc2cccc3cccnc23)c(N)c1,inactive
14,CCc1nnc(SCC(=O)Nc2cc(OC)ccc2OC)nc1CC,inactive
15,COc1ccc(Cn2c(=O)[nH]c3cc(C(=O)N4CCN(C(=O)c5ccco5)CC4)ccc3c2=O)cc1,inactive
16,O=c1[nH]c2ccccc2n2c(-c3ccccc3)nnc12,5.62 µM (active)
17,COc1ccc(S(=O)(=O)NNC(=O)Nc2ccc(C)cc2)c(OC)c1,inactive
18,CCOC(=O)C1C(=O)C=C(c2ccc(OC)cc2)CC1c1ccco1 (stereo not given),inactive
19,COc1ccc(CCn2c3c(c(=O)[nH]c2=S)CN(C(C)C)CN3)cc1OC,inactive
20,Clc1ccccc1CSc1nncn2c1cc1occc12,inactive
21,Cc1nc(SCC(=O)N2CCN(c3ccccc3)CC2)[nH]c(=O)c1C,inactive
